Data as given in PubChem BioAssay (NCI).
About 83,000 compounds went through this panel and 20% of them were active in at least one assay; those are over-represented in the sample as a whole.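 Step 1: grow cells in 96-well plates. Step 2: add test compound at a single concentration. Step 3: incubate 48 h. Step 4: record percent growth.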 The source made the active and inactive calls. Rule for the calls: active = growth percent below 10; inactive = the rest.

How the values were obtained:
Assay in all cases: NCI-60 one-dose screen, 48 h (100 = growth as untreated, 0 = no growth, -100 = all killed)
Conditions in all cases: 10 µM unless noted
SK-MEL-2 melanoma = system: SK-MEL-2 melanoma
EKVX NSCLC = system: EKVX NSCLC
SN12C renal = system: SN12C renal
UO-31 renal = system: UO-31 renal
TK-10 renal = system: TK-10 renal
ACHN renal = system: ACHN renal
CAKI-1 renal = system: CAKI-1 renal
A498 renal = system: A498 renal
CCRF-CEM leukemia = system: CCRF-CEM leukemia
MOLT-4 leukemia = system: MOLT-4 leukemia
RPMI-8226 leukemia = system: RPMI-8226 leukemia
OVCAR-8 ovarian = system: OVCAR-8 ovarian
OVCAR-5 ovarian = system: OVCAR-5 ovarian
OVCAR-4 ovarian = system: OVCAR-4 ovarian
SK-OV-3 ovarian = system: SK-OV-3 ovarian
IGROV1 ovarian = system: IGROV1 ovarian
OVCAR-3 ovarian = system: OVCAR-3 ovarian
HS 578T breast = system: HS 578T breast
NCI/ADR-RES ovarian = system: NCI/ADR-RES ovarian

Measured: growth

COc1ccc(NC(=O)n2nc(/C=C\c3ccc(O)c(OC)c3)cc2/C=C\c2ccc(O)c(OC)c2)cc1
inactive: SK-MEL-2 melanoma 21.4% | EKVX NSCLC 52.4% | SN12C renal 31.4% | UO-31 renal 22.7% | TK-10 renal 63.8% | ACHN renal 26% | CAKI-1 renal 38.1% | A498 renal 82.5% | CCRF-CEM leukemia 11.8% | MOLT-4 leukemia 12.2% | RPMI-8226 leukemia 21.3% | OVCAR-8 ovarian 32.8% | OVCAR-5 ovarian 62.3% | OVCAR-4 ovarian 51.5% | SK-OV-3 ovarian 60.7% | IGROV1 ovarian 34.4% | OVCAR-3 ovarian 13.6% | HS 578T breast 28.7%

CCN1C(=O)N(CC)C2Nn3c(s/c(=C\c4ccc([N+](=O)[O-])cc4)c3=O)=NC21 (stereo not drawn)
inactive: SK-MEL-2 melanoma 110% | EKVX NSCLC 73.3% | SN12C renal 79.7% | UO-31 renal 55.1% | TK-10 renal 69.9% | ACHN renal 74.9% | CAKI-1 renal 79.8% | A498 renal 53.2% | CCRF-CEM leukemia 40.6% | MOLT-4 leukemia 61.7% | RPMI-8226 leukemia 51.8% | OVCAR-8 ovarian 66.7% | OVCAR-5 ovarian 82.5% | OVCAR-4 ovarian 14.2% | SK-OV-3 ovarian 105% | IGROV1 ovarian 17.3% | OVCAR-3 ovarian 11.6% | HS 578T breast 83.4% | NCI/ADR-RES ovarian 23.4%

CC[C@H](C)C(=O)O[C@H]1CCC=C2C=C[C@H](C)[C@H](CC[C@@H]3CC=CC(=O)O3)[C@H]21
inactive: SK-MEL-2 melanoma 81.7% | EKVX NSCLC 110% | SN12C renal 67.7% | UO-31 renal 71.8% | TK-10 renal 105% | ACHN renal 86.9% | CAKI-1 renal 90.5% | A498 renal 97% | MOLT-4 leukemia 45.6% | OVCAR-8 ovarian 82% | OVCAR-5 ovarian 112% | OVCAR-4 ovarian 103% | SK-OV-3 ovarian 99.6% | IGROV1 ovarian 83.9% | OVCAR-3 ovarian 73.2% | HS 578T breast 109% | NCI/ADR-RES ovarian 90.9%
active: CCRF-CEM leukemia 6.89% | RPMI-8226 leukemia 0.207%

Cn1cc(-c2ccc3cc(-c4ccc(CC(=O)Nc5cc(C(C)(C)C)nn5C)cc4)cnc3c2)cn1
active: SK-MEL-2 melanoma -38.4% | SN12C renal 5.18% | UO-31 renal 1.27% | ACHN renal 3.05% | CAKI-1 renal 0.564% | A498 renal -18.5% | RPMI-8226 leukemia 3.3% | OVCAR-8 ovarian 3.03% | OVCAR-4 ovarian 3.73% | SK-OV-3 ovarian -5.28% | IGROV1 ovarian -1.22% | HS 578T breast -1.77% | NCI/ADR-RES ovarian -2.56%
inactive: EKVX NSCLC 23.5% | TK-10 renal 15.8% | CCRF-CEM leukemia 23% | MOLT-4 leukemia 13.2% | OVCAR-5 ovarian 43.8% | OVCAR-3 ovarian 14.2%

O=S(=O)(NCCCNc1cc(-c2c(-c3cccc(O)c3)nc3sccn23)ccn1)c1cccc2ccccc12
active: RPMI-8226 leukemia 8.85%
inactive: SK-MEL-2 melanoma 59.8% | EKVX NSCLC 50% | SN12C renal 21.1% | UO-31 renal 27.6% | TK-10 renal 82.7% | ACHN renal 38.9% | CAKI-1 renal 36.1% | A498 renal 59% | CCRF-CEM leukemia 21.2% | MOLT-4 leukemia 26.4% | OVCAR-8 ovarian 19% | OVCAR-5 ovarian 102% | OVCAR-4 ovarian 36.4% | SK-OV-3 ovarian 58.2% | IGROV1 ovarian 30.6% | OVCAR-3 ovarian 40.1% | HS 578T breast 22.7% | NCI/ADR-RES ovarian 77%

O=C1COCCN1c1ccc(NCc2cn(C(=O)c3ccc(Cl)cc3)c3ccccc23)cc1
active: TK-10 renal -26% | CAKI-1 renal -28.7% | A498 renal -88.9% | OVCAR-5 ovarian -25.7% | OVCAR-4 ovarian 3.22% | IGROV1 ovarian -2.18%
inactive: SK-MEL-2 melanoma 61.5% | EKVX NSCLC 83.9% | SN12C renal 74.9% | UO-31 renal 43.6% | ACHN renal 65.7% | CCRF-CEM leukemia 77.1% | MOLT-4 leukemia 85.7% | RPMI-8226 leukemia 52.6% | OVCAR-8 ovarian 66% | SK-OV-3 ovarian 15.7% | OVCAR-3 ovarian 10.6% | HS 578T breast 72.9% | NCI/ADR-RES ovarian 67%

COc1ccc(OC)c(/C=C/c2nnc(Nc3ccccc3)o2)c1
inactive: SK-MEL-2 melanoma 95% | EKVX NSCLC 89.9% | SN12C renal 90.1% | UO-31 renal 94.5% | TK-10 renal 92.5% | ACHN renal 97.2% | CAKI-1 renal 78.3% | A498 renal 73.7% | CCRF-CEM leukemia 87.2% | MOLT-4 leukemia 68.3% | RPMI-8226 leukemia 103% | OVCAR-8 ovarian 105% | OVCAR-5 ovarian 93.2% | OVCAR-4 ovarian 102% | SK-OV-3 ovarian 109% | IGROV1 ovarian 109% | OVCAR-3 ovarian 103% | HS 578T breast 98.5% | NCI/ADR-RES ovarian 94.1%

C=C1CC[C@H](C(C)C)[C@@H]2[C@H]1[C@H]1CC(=C)[C@@H](O)CC[C@@](C)(O)[C@@H]2O1
inactive: SK-MEL-2 melanoma 80.9% | EKVX NSCLC 98.1% | SN12C renal 109% | UO-31 renal 82.6% | TK-10 renal 103% | ACHN renal 95.8% | CAKI-1 renal 95.1% | A498 renal 89.3% | CCRF-CEM leukemia 94% | MOLT-4 leukemia 119% | RPMI-8226 leukemia 93.3% | OVCAR-8 ovarian 99.4% | OVCAR-5 ovarian 79.5% | OVCAR-4 ovarian 98.5% | SK-OV-3 ovarian 109% | IGROV1 ovarian 107% | OVCAR-3 ovarian 101% | HS 578T breast 92.4% | NCI/ADR-RES ovarian 85.9%

COc1c(B(O)O)cc(C)cc1-c1nc2ccc3[nH]ncc3c2c2c1CCCC2
active: CAKI-1 renal -31.8%
inactive: SK-MEL-2 melanoma 102% | EKVX NSCLC 54.2% | SN12C renal 52% | UO-31 renal 23.5% | TK-10 renal 19.7% | ACHN renal 57% | A498 renal 49.2% | CCRF-CEM leukemia 35.1% | MOLT-4 leukemia 19.7% | RPMI-8226 leukemia 35.6% | OVCAR-8 ovarian 53.3% | OVCAR-5 ovarian 89.3% | OVCAR-4 ovarian 102% | SK-OV-3 ovarian 63.5% | IGROV1 ovarian 60.8% | OVCAR-3 ovarian 102% | HS 578T breast 18.2% | NCI/ADR-RES ovarian 55.7%

COc1cc(C(=O)/C=C/c2c(Cl)nc3sccn23)cc(OC)c1OC
inactive: SK-MEL-2 melanoma 86.1% | EKVX NSCLC 90.7% | SN12C renal 66.3% | UO-31 renal 60.4% | TK-10 renal 106% | ACHN renal 86.4% | CAKI-1 renal 84.9% | A498 renal 88% | CCRF-CEM leukemia 48.7% | MOLT-4 leukemia 74% | RPMI-8226 leukemia 40.8% | OVCAR-8 ovarian 85.9% | OVCAR-5 ovarian 92.6% | OVCAR-4 ovarian 90.6% | SK-OV-3 ovarian 83.3% | IGROV1 ovarian 79.8% | OVCAR-3 ovarian 64.5% | HS 578T breast 61% | NCI/ADR-RES ovarian 81.4%

Oc1ccc(Cl)cc1Cc1cc(Cl)cc(Cl)c1O
inactive: SK-MEL-2 melanoma 37.4% | EKVX NSCLC 35.6% | SN12C renal 20.4% | UO-31 renal 44.8% | TK-10 renal 79.5% | ACHN renal 27.9% | CAKI-1 renal 49.6% | A498 renal 85.9% | CCRF-CEM leukemia 19.5% | MOLT-4 leukemia 19.2% | OVCAR-8 ovarian 73.4% | OVCAR-5 ovarian 92.3% | OVCAR-4 ovarian 17.5% | SK-OV-3 ovarian 70.8% | IGROV1 ovarian 66% | NCI/ADR-RES ovarian 24.6%
active: RPMI-8226 leukemia 0.811% | OVCAR-3 ovarian -8.34% | HS 578T breast -14.8%

CC1Cc2ccccc2N1NC(=O)c1ccc(Cl)c(S(N)(=O)=O)c1 (stereo not drawn)
inactive: SK-MEL-2 melanoma 99.4% | EKVX NSCLC 108% | SN12C renal 96.3% | UO-31 renal 83.6% | TK-10 renal 101% | ACHN renal 98% | CAKI-1 renal 94.5% | A498 renal 114% | CCRF-CEM leukemia 95.9% | MOLT-4 leukemia 86.5% | RPMI-8226 leukemia 101% | OVCAR-8 ovarian 104% | OVCAR-5 ovarian 105% | OVCAR-4 ovarian 98.7% | SK-OV-3 ovarian 98.4% | IGROV1 ovarian 98.6% | OVCAR-3 ovarian 119% | HS 578T breast 107% | NCI/ADR-RES ovarian 101%

CCOC(=O)Nc1ccc(C(=O)/C=C/c2ccccc2)cc1
inactive: SK-MEL-2 melanoma 105% | EKVX NSCLC 105% | SN12C renal 87% | UO-31 renal 51.9% | TK-10 renal 103% | ACHN renal 102% | CAKI-1 renal 105% | A498 renal 92.1% | CCRF-CEM leukemia 91.6% | MOLT-4 leukemia 78.8% | RPMI-8226 leukemia 18.9% | OVCAR-8 ovarian 92.3% | OVCAR-5 ovarian 102% | OVCAR-4 ovarian 103% | SK-OV-3 ovarian 110% | OVCAR-3 ovarian 86.8% | HS 578T breast 93.6% | NCI/ADR-RES ovarian 89%
active: IGROV1 ovarian -22.8%

O=C(N/N=C/c1ccc(Cl)cc1)c1ccc(C(F)(F)F)nc1Nc1cccc(C(F)(F)F)c1
inactive: SK-MEL-2 melanoma 25.8% | EKVX NSCLC 17.7% | UO-31 renal 10% | TK-10 renal 26.6% | ACHN renal 13% | A498 renal 12.6% | CCRF-CEM leukemia 33.9% | OVCAR-8 ovarian 24% | OVCAR-5 ovarian 28% | OVCAR-4 ovarian 18.6% | SK-OV-3 ovarian 23.8% | IGROV1 ovarian 21.1%
active: SN12C renal 4.9% | CAKI-1 renal -5.88% | MOLT-4 leukemia 2.2% | RPMI-8226 leukemia 3.59% | OVCAR-3 ovarian -45.2% | HS 578T breast 4.32% | NCI/ADR-RES ovarian -36.2%

O=C(/C=C/c1ccc([N+](=O)[O-])o1)NNC(=O)c1cc2ccccc2cc1O
active: SK-MEL-2 melanoma -50.9% | SN12C renal 7.5% | UO-31 renal 2.06% | ACHN renal -82% | A498 renal -51% | CCRF-CEM leukemia 6.58% | MOLT-4 leukemia 3.05% | RPMI-8226 leukemia -6.98% | OVCAR-8 ovarian 8.19% | IGROV1 ovarian -1.53% | OVCAR-3 ovarian -32.3% | NCI/ADR-RES ovarian 5.33%
inactive: EKVX NSCLC 38.6% | TK-10 renal 19.3% | CAKI-1 renal 22.5% | OVCAR-5 ovarian 45.7% | OVCAR-4 ovarian 29.3% | SK-OV-3 ovarian 32.8% | HS 578T breast 33%

COc1nc2ccc(C)cc2cc1-c1nc2c(cnn2-c2ccc(Br)cc2)c(=O)[nH]1
active: A498 renal 7.08% | OVCAR-3 ovarian -17%
inactive: SK-MEL-2 melanoma 48.2% | EKVX NSCLC 53.5% | SN12C renal 48.5% | UO-31 renal 45.7% | TK-10 renal 77.3% | ACHN renal 37.6% | CAKI-1 renal 48.1% | CCRF-CEM leukemia 17.9% | MOLT-4 leukemia 58.9% | RPMI-8226 leukemia 33.2% | OVCAR-8 ovarian 40.7% | OVCAR-5 ovarian 73.2% | OVCAR-4 ovarian 58% | SK-OV-3 ovarian 43.3% | IGROV1 ovarian 38.4% | HS 578T breast 34.3% | NCI/ADR-RES ovarian 14.2%
